Measured values published in PubChem BioAssay (NCATS).
Values joined by “and” are separate entries in the source; they are usually repeats but may differ in a detail not shown here. Equal values may be shown once. Inconclusive results are not listed. A structure can be active in one record and inactive in another. Active and inactive are the calls of the source. Unless noted, calls come from the whole dose curve; as a rule, active = well fitted curve in the direction sought with a large enough effect; inconclusive = small, poorly fitted or top-dose-only effect, or another doubt; inactive = no such curve, though single readings can be large; an effect the other way counts as inactive or inconclusive.

Tests used:
WaGa = test: qHTS assay to identify novel small-molecules to repurpose for Merkel cell carcinoma treatment (AID 1296009); conditions: MCC and control cell lines, CellTiter-Glo viability, 72 h; series mostly up to 46 µM; note: nearly all actives have a fitted effect of over 60% in size; note: potency is the fitted concentration of half-maximal effect; for activity change, negative = cytotoxicity: % is set by controls: 0 for no effect and ±100 for the full control effect
How it was run: (§1)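 Cells were incubated with compound for 72 hr at 37 degree celsius before CellTiter-Glo addition. Luminescence was normalized with no-cell wells as full cytotoxicity and DMSO as baseline.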

UISO = test: as above; conditions: MCC and control cell lines, CellTiter-Glo viability, 72 h; series mostly up to 46 µM
How it was run: as §1

C33A = test: Primary qHTS to identify gynecologic anti-cancer compounds using libraries of approved drugs and bioactive compounds (AID 1345084); conditions: Gynecologic cancer cell panel viability, ATPlite luminescence, 48 h; series mostly up to 57.5 µM; note: nearly all actives have a fitted effect of over 55% in size; note: potency is the fitted concentration of half-maximal effect; for activity change, negative = cytotoxicity: % is set by controls: 0 for no effect and ±100 for the full control effect
How it was run: (§2)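 Luminescence from the ATPlite ATP-monitoring reagent indicates viable cell number; lower signal means cytotoxicity. Cells received compound 16 h after seeding and were exposed for 48 h across five concentrations.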

CASKI = test: as above; conditions: Gynecologic cancer cell panel viability, ATPlite luminescence, 48 h; series mostly up to 57.5 µM
How it was run: as §2

Es-2 = test: as above; conditions: Gynecologic cancer cell panel viability, ATPlite luminescence, 48 h; series mostly up to 57.5 µM
How it was run: as §2

HeLa = test: as above; conditions: Gynecologic cancer cell panel viability, ATPlite luminescence, 48 h; series mostly up to 57.5 µM
How it was run: as §2

Hek293T = test: as above; conditions: Gynecologic cancer cell panel viability, ATPlite luminescence, 48 h, control line for the selectivity index; series mostly up to 57.5 µM
How it was run: as §2

JEG-3 = test: as above; conditions: Gynecologic cancer cell panel viability, ATPlite luminescence, 48 h; series mostly up to 57.5 µM
How it was run: as §2

OV90 = test: as above; conditions: Gynecologic cancer cell panel viability, ATPlite luminescence, 48 h; series mostly up to 57.5 µM
How it was run: as §2

PA-1 = test: as above; conditions: Gynecologic cancer cell panel viability, ATPlite luminescence, 48 h; series mostly up to 57.5 µM
How it was run: as §2

Tov-21-G = test: as above; conditions: Gynecologic cancer cell panel viability, ATPlite luminescence, 48 h; series mostly up to 57.5 µM
How it was run: as §2

Tov112D = test: as above; conditions: Gynecologic cancer cell panel viability, ATPlite luminescence, 48 h; series mostly up to 57.5 µM
How it was run: as §2

[1] = Drug repurposing screens with cells derived from glioblastoma tumor samples (AID 1345199); conditions: GBM patient neurospheres viability, ATP luminescence, 48 h; note: nearly all actives have a fitted effect of over 40% in size; note: potency is the fitted concentration of half-maximal effect
How it was run: (§3)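 Four patient lines of CD133+ GBM neurospheres were screened at several concentrations; hits were retested in those lines plus three slower-growing GBM lines, using 48-hour treatment and ATP-based viability.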

astro = test: as above; conditions: viability, ATP luminescence, 48 h; series mostly up to 45.9 µM
How it was run: as §3

[2] = qHTS assay for small molecule activators of the human pregnane X receptor (PXR) signaling pathway (AID 720659; call rule not given here; note: 0% is about no effect)
SKOV3 = test: Primary qHTS to identify gynecologic anti-cancer compounds using libraries of approved drugs and bioactive compounds (AID 1345084); conditions: Gynecologic cancer cell panel viability, ATPlite luminescence, 48 h; series mostly up to 57.5 µM; note: nearly all actives have a fitted effect of over 55% in size; note: potency is the fitted concentration of half-maximal effect; for activity change, negative = cytotoxicity: % is set by controls: 0 for no effect and ±100 for the full control effect
How it was run: as §2

[3] = target: Nuclear receptor subfamily 1 group I member 2 (Rattus norvegicus) (UniProt Q9R1A7); test: qHTS assay for small molecule activators of the rat pregnane X receptor (rPXR) signaling pathway (AID 651751; call rule not given here; note: 0% is about no effect); conditions: rPXR reporter cells, luciferase (One-Glo), 24 h
CAOV3 = test: Primary qHTS to identify gynecologic anti-cancer compounds using libraries of approved drugs and bioactive compounds (AID 1345084); conditions: Gynecologic cancer cell panel viability, ATPlite luminescence, 48 h; series mostly up to 57.5 µM; note: nearly all actives have a fitted effect of over 55% in size; note: potency is the fitted concentration of half-maximal effect; for activity change, negative = cytotoxicity: % is set by controls: 0 for no effect and ±100 for the full control effect
How it was run: as §2

[4] = qHTS assay to identify inhibitors of the type 1 interferon - major histocompatibility complex class I in skeletal muscle: Counter screen cell viability and HiBit confirmation (AID 1347412); conditions: iHSKM muscle cells + IFN-b, HiBiT or CellTiter-Glo, 24 h; Potency: HiBiT; Viability, at 45.9 µM (top of the series); note: nearly all actives have a fitted effect of over 60% in size; note: potency is the fitted concentration of half-maximal effect
How it was run: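 HLA-B*08:01–HiBiT knock-in immortalized human myoblasts (C25cl48) stimulated with 4.0 ng/ml human IFN-beta and dosed with compound in a 12-point 1:3 titration (top final 46 uM). After 24 hrs at 37 C, HiBiT lytic luminescence or CellTiter Glo ATP read out.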

[5] = at 45.9 µM (top of the series), tumour line B
[6] = at 45.9 µM (top of the series), tumour line D
[7] = at 46.1 µM (top of the series), tumour line C

Nuclear receptor subfamily 1 group I member 2 (Rattus norvegicus), sequence (Q9R1A7 whole entry, looked up): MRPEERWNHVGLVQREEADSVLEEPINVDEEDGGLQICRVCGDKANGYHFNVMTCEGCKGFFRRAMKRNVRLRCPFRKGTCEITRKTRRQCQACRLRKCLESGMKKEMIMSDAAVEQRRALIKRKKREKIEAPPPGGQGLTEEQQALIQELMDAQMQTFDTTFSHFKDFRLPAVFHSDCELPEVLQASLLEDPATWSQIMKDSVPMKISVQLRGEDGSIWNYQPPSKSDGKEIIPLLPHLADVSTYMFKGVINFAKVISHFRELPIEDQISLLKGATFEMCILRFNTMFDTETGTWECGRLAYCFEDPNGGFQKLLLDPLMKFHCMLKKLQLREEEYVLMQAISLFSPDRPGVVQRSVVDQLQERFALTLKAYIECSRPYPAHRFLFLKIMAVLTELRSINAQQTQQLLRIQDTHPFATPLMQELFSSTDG

Nc1nccc(-c2ccc3noc(-c4ccc(Cl)cc4)c3c2)n1
inactive: Potency (WaGa)

CCCC(CCC)C(=O)O
inactive: Potency (UISO) | Potency (WaGa) | Potency (C33A) | Potency (CASKI) | Potency (Es-2) | Potency (HeLa) | Potency (Hek293T) | Potency (JEG-3) | Potency (OV90) | Potency (PA-1) | Potency (Tov-21-G) | Potency (Tov112D) | activity, negative = cell killing [1, 5] -7.18% | activity, negative = cell killing [1, 6] -10.3% | activity, negative = cell killing ([1]; at 46 µM (top of the series), tumour line A) -15.5% | activity, negative = cell killing [1, 7] 0.524% | Potency (astro) | outcome [2]

Cc1c(CN2CCN(C(=O)C(C)C)CC2)sc2c(N3CCOCC3)nc(-c3cnc(N)nc3)nc12
inactive: Potency (WaGa)

NS(=O)(=O)c1cc2c(cc1Cl)NC=NS2(=O)=O
inactive: Potency (UISO) | Potency (WaGa) | Potency (C33A) | Potency (CASKI) | Potency (Es-2) | Potency (HeLa) | Potency (Hek293T) | Potency (JEG-3) | Potency (PA-1) | Potency (SKOV3) | Potency (Tov-21-G) | Potency (Tov112D) | activity, negative = cell killing [1, 5] -4.14% | activity, negative = cell killing [1, 6] -10.8% | activity, negative = cell killing [1, 7] 23.2% | Potency (astro) | max response [3] -2.2%

Cc1ccc(NC(=O)c2cccc(C(C)(C)C#N)c2)cc1Nc1ccc2ncn(C)c(=O)c2c1
inactive: Potency (WaGa)

Clc1ccc(Nc2nnc(Cc3ccncc3)c3ccccc23)cc1
inactive: Potency (UISO) | Potency (C33A) | Potency (CASKI) | Potency (Es-2) | Potency (HeLa) | Potency (Hek293T) | Potency (JEG-3) | Potency (OV90) | Potency (PA-1) | Potency (SKOV3) | Potency (Tov-21-G) | Potency (Tov112D) | activity, negative = cell killing [1, 5] -12.8% and 0.35% | activity, negative = cell killing [1, 7] -11.6% and 1.14%
active: Potency ([1]; tumour line A) 12.6 µM and 7.08 µM

N#Cc1ccc(C(c2ccc(C#N)cc2)n2cncn2)cc1
inactive: Potency (UISO) | Potency (WaGa) | activity, negative = cell killing ([1]; at 20 µM (top of the series), tumour line C) -3.52% | activity, negative = cell killing ([1]; at 21.2 µM (top of the series), tumour line B) -10% | activity, negative = cell killing ([1]; at 21.2 µM (top of the series), tumour line D) -7.94% | Potency (astro)

CC(C)(Sc1ccc(CCN(CCCCC2CCCCC2)C(=O)NC2CCCCC2)cc1)C(=O)O
inactive: Potency (UISO) | Potency (C33A) | Potency (CASKI) | Potency (Es-2) | Potency (HeLa) | Potency (Hek293T) | Potency (JEG-3) | Potency (OV90) | Potency (PA-1) | Potency (SKOV3) | Potency (Tov-21-G) | Potency (Tov112D) | max response [3] -3.94% | outcome [2]

Cc1cc(SCc2sc(-c3ccc(C(F)(F)F)cc3)nc2C)ccc1OCC(=O)O
inactive: Potency (UISO) | Potency (WaGa) | Potency (CAOV3) | Potency (CASKI) | Potency (Es-2) | Potency (HeLa) | Potency (Hek293T) | Potency (JEG-3) | Potency (OV90) | Potency (PA-1) | Potency (SKOV3) | Potency (Tov-21-G) | Potency (Tov112D)

CS(=O)(=O)c1ccc(C(=O)Nc2ccc(Cl)c(-c3ccccn3)c2)c(Cl)c1
inactive: Potency (UISO) | Potency (WaGa) | Potency (CASKI) | Potency (Es-2) | Potency (HeLa) | Potency (Hek293T) | Potency (JEG-3) | Potency (OV90) | Potency (PA-1) | Potency (SKOV3) | Potency (Tov-21-G) | Potency (Tov112D)

O=C(c1cc(Cc2n[nH]c(=O)c3ccccc23)ccc1F)N1CCN(C(=O)C2CC2)CC1
inactive: Potency (C33A) | Potency (CASKI) | Potency (Es-2) | Potency (HeLa) | Potency (Hek293T) | Potency (JEG-3) | Potency (OV90) | Potency (PA-1) | Potency (Tov-21-G) | Potency (Tov112D)
active: Potency (UISO) 16.6 µM

CC[C@H](Nc1ncnc2nc[nH]c12)c1nc2cccc(F)c2c(=O)n1-c1ccccc1
inactive: Potency (UISO) | activity change, negative = cytotoxicity (C33A) -4.71% [at 11.6 µM] | activity change, negative = cytotoxicity (CASKI) -22.6% [at 11.6 µM] | activity change, negative = cytotoxicity (Es-2) -27.1% [at 11.6 µM] | activity change, negative = cytotoxicity (HeLa) -8.83% [at 11.6 µM] | activity change, negative = cytotoxicity (Hek293T) -17.7% [at 11.6 µM] | activity change, negative = cytotoxicity (JEG-3) -10.7% [at 11.6 µM] | activity change, negative = cytotoxicity (OV90) -4.59% [at 11.6 µM] | activity change, negative = cytotoxicity (PA-1) 0.976% [at 11.6 µM] | activity change, negative = cytotoxicity (Tov-21-G) -9.1% [at 11.6 µM] | activity change, negative = cytotoxicity (Tov112D) -0.869% [at 11.6 µM]

Cc1cnc(Nc2ccc(OCCN3CCCC3)cc2)nc1Nc1cccc(S(=O)(=O)NC(C)(C)C)c1
active: Potency (CAOV3) 10 µM | Potency (CASKI) 14.1 µM | Potency (HeLa) 7.08 µM | Potency (JEG-3) 12.6 µM | Potency (OV90) 17.8 µM | Potency (PA-1) 8.91 µM | Potency (SKOV3) 7.94 µM | Potency (Tov-21-G) 7.94 µM | Potency (Tov112D) 11.2 µM | Potency [4] 6.25 µM
inactive: Potency (UISO) | Potency (WaGa)

Cc1cc2c(C(C)C)c(O)c(O)c(C=O)c2c(O)c1-c1c(C)cc2c(C(C)C)c(O)c(O)c(C=O)c2c1O
active: Potency (UISO) 21.1 µM | Potency (WaGa) 23.7 µM
inactive: Potency (CASKI) | Potency (Es-2) | Potency (JEG-3) | Potency (Tov-21-G) | Potency (Tov112D) | Potency [4] | outcome [2]

O=S(=O)(N=Cc1c(O)ccc2ccccc12)c1cccs1
inactive: Potency (WaGa)

COc1c(Cl)cc2c([nH]c3cnccc32)c1NC(=O)c1cccnc1C
inactive: Potency (UISO) | Potency (WaGa) | Potency (C33A) | Potency (CASKI) | Potency (Es-2) | Potency (HeLa) | Potency (Hek293T) | Potency (JEG-3) | Potency (OV90) | Potency (PA-1) | Potency (Tov-21-G) | Potency (Tov112D) | Potency [4]

COc1nc(-c2ccc3c(c2)OCO3)n(-c2ccc(NC(=O)CSc3ccccc3)cc2)n1
inactive: Potency (UISO) | Potency (WaGa) | Potency (C33A) | Potency (CASKI) | Potency (Es-2) | Potency (Hek293T) | Potency (JEG-3) | Potency (OV90) | Potency (PA-1) | Potency (SKOV3) | Potency (Tov-21-G) | Potency (Tov112D)

O=C(Nc1cccnc1)N1CCC(Cc2cccc(Oc3ccc(C(F)(F)F)cn3)c2)CC1
inactive: Potency (HeLa) | Potency (PA-1)
active: Potency (UISO) 16.6 µM

CCOC(=O)C1=C[C@]2(CC)CCCN3CCc4c(n1c1ccccc41)[C@@H]32
inactive: Potency (UISO) | Potency (WaGa) | Potency (C33A) | Potency (CASKI) | Potency (Es-2) | Potency (HeLa) | Potency (Hek293T) | Potency (JEG-3) | Potency (OV90) | Potency (PA-1) | Potency (Tov-21-G) | Potency (Tov112D) | activity, negative = cell killing [1, 5] -28.2% and -25.8% | Potency (astro)
active: Potency ([1]; tumour line A) 4.47 µM | Potency ([1]; tumour line D) 10 µM

C[C@]12CCC(=O)C=C1CC[C@@H]1[C@@H]2[C@@H](O)C[C@@]2(C)[C@H]1CC[C@]2(O)C(=O)CO
inactive: Potency (UISO) | Potency (WaGa) | Potency (C33A) | Potency (CASKI) | Potency (Es-2) | Potency (HeLa) | Potency (Hek293T) | Potency (JEG-3) | Potency (PA-1) | Potency (Tov-21-G) | Potency (Tov112D)

COc1ccc(C2=N[C@H](c3ccc(Cl)cc3)[C@H](c3ccc(Cl)cc3)N2C(=O)N2CCNC(=O)C2)c(OC(C)C)c1
active: Potency (WaGa) 2.96 µM

CC1(C)Cc2c(-c3ccccc3)c(-c3ccc(Cl)cc3)c(CC(=O)O)n2C1
inactive: Potency (UISO) | Potency (WaGa) | Potency (C33A) | Potency (CASKI) | Potency (Es-2) | Potency (HeLa) | Potency (JEG-3) | Potency (OV90) | Potency (PA-1) | Potency (SKOV3) | Potency (Tov112D)

COc1cc(F)c(F)c(Nc2ccc(I)cc2F)c1NS(=O)(=O)C1(C[C@H](O)CO)CC1
active: Potency (OV90) 2.51 µM
inactive: Potency (UISO) | Potency (WaGa) | Potency (C33A) | Potency (CASKI) | Potency (HeLa) | Potency (Hek293T) | Potency (JEG-3) | Potency (PA-1) | Potency (SKOV3)
